# HCV inhibitor – blocks hepatitis C virus. 340,000 compounds, 3.4% hits. Huh7.5.1 HCVcc-Cre infection, luciferase reporter, 44 h. AID 651820. Potency, µM (highest dose often 41.8 µM), inactives show top-dose activity change, negative = inhibition, hits mostly inhibitors; active = well fitted inhibition curve with a large enough effect; inconclusive = small, poorly fitted or top-dose-only effect, or another doubt; inactive = no such curve, though single readings can be large or run the other way; note: potency is the fitted concentration of half-maximal effect; % is set by controls: 0 for no effect and ±100 for the full control effect
#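 Compounds are dispensed onto cells plated 4 h earlier at 1,000 per well, with HCVcc-Cre virus (about 0.5 moi) added next. Following 44 h of culture, luminescent signal is measured for 15 sec after 15 min with substrate at room temperature.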
# FMDV inh – antivirals against foot and mouth disease virus. FMDV antiviral cell-based qHTS. Potency, µM (titrated, usually from 57.9 µM), inactives show at the highest dose activity change, negative = inhibition, hits mostly inhibitors. 410,000 compounds, 1.2% hits; calls by dose curve; tested in HEK293T cells; note: read-out not given here; potency is the fitted concentration of half-maximal effect; % is set by controls: 0 for no effect and ±100 for the full control effect; nearly all actives have a fitted effect of over 45% in size
# LASV entry inh – blocks Lassa virus binding to or entry into cells; Lassa virus pseudotype entry inhibition, cell reporter; Potency, µM (doses to about 37.9 µM), without a hit: top-dose activity change, negative = inhibition, actives largely listed as inhibitors; 300,000 compounds, 1.2% hits; AID 540256; calls by dose curve; tested in HEK293 cells; note: potency is the fitted concentration of half-maximal effect; % is set by controls: 0 for no effect and ±100 for the full control effect; nearly all actives have a fitted effect of over 50% in size
# MARV entry inh – Marburg virus entry inhibition. Marburg virus pseudotyped entry inhibition, cell reporter. Potency, µM (series often up to 37.8 µM), for the others: at the highest dose activity change, negative = inhibition, most hits filed as inhibitors. 300,000 compounds, 1.8% hits; calls by dose curve; tested in HEK293 cells; note: potency is the fitted concentration of half-maximal effect; % is set by controls: 0 for no effect and ±100 for the full control effect
# HCMV inh – human cytomegalovirus inhibition; HFF cells, HCMV-luciferase reporter, 72 h; hits give low values; activity change, negative = inhibition, % at 57.5 µM; 410,000 compounds, 4.5% hits; in the data active = activity change below about -60%; inconclusive = no clear call, values can overlap the other calls; inactive = above about -39%; note: % is set by controls: 0 for no effect and ±100 for the full control effect
#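 After 16 h attachment at 37C, HFF cells received test compound and HCMV-luciferase (1 PFU/cell); reporter luminescence read 72 h later, data normalized against buffer-only and known inhibitor Salinomycin.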
# SARS PLP yeast – SARS-CoV PLP inhibition in yeast; S. cerevisiae expressing SARS-CoV PLpro, growth rescue; AID 485353; 330,000 compounds, 0.19% hits; Potency, µM (top dose mostly 32.9 µM), inactives show at the highest dose activity, positive = growth rescue, most hits filed as activators; calls by dose curve; note: potency is the fitted concentration of half-maximal effect; 0% is about no effect; nearly all actives have a fitted effect of over 55% in size
# * = called active by the depositor; ? = inconclusive; . = no result shown; + = active, no number; [ ] = remark or other dose. Only some compounds are listed: those with a hit (about 8% of all), similar ones and a draw of the others.
SMILES,HCV inhibitor,FMDV inh,LASV entry inh,MARV entry inh,HCMV inh,SARS PLP yeast
O=C(/C=C/c1ccc(OC(F)F)cc1)Nc1cccc(S(=O)(=O)NC2=NCCCCC2)c1,?,?,10µM*,?,-69*,-2%
COc1cc(-c2nc3ccc4ccccc4c3c3c2CCC3)cc(OC)c1OC,5.6µM*,?,-21%,-17%,41,-12%
CCOC(=O)c1cccn1C1C(=O)N(Cc2ccc(Cl)nc2)c2ccc(Cl)cc21 (stereo not drawn),.,.,.,.,-27,.
COc1ccc(CCC(=O)Nc2cc3c4c(c2)CC(=O)N4CCC3)cc1,?,-11%,-5%[46.1 µM],-5%,-22,3%
CC(=O)NCCNC(=O)c1cnn(-c2nccc(-c3cc(C)sc3C)n2)c1C,.,-8%,.,.,.,.
COc1ccc(/C=C2\SC(=S)N(CCCC(=O)N3CCCCC3CCO)C2=O)cc1 (stereo not drawn),-15%,-16%,.,.,-100*,-4%
Cc1cc(C(=O)CN2C(=O)c3ccccc3C2=O)c(C)n1Cc1cccs1,-18%,-7%,-48%[14.3 µM],6.5µM*,-27,6%
CCOc1ccccc1-n1nnc(-c2nc(-c3ccccc3)no2)c1N,.,34%,-9%[46.1 µM],.,41,.
CN1OC[C@@H]2CN(C(=O)Nc3ccccc3)[C@H](c3ccc(N4CCCCC4)cc3)C[C@@H]21,.,-9%,.,.,-4,.
Cc1ccc(C)c(NC(=O)Cn2cnc3nc4c(cc3c2=O)CCCC4)c1,.,-29%,-14%[46.1 µM],.,35,.
Cn1c(CO)cnc1S(=O)(=O)Cc1c(Cl)cccc1Cl,6%,-2%,0%[46.1 µM],-1%[46.1 µM],-14,0%
Cc1ccccc1C(OCCN(C(C)C)C(C)C)c1ccccc1 (stereo not drawn),-2%,?,4µM*,?,?,-4%
COc1ccc(C)c2sc(N(CCCN(C)C)C(=O)c3ccc4c(c3)OCCO4)nc12,?,-17%,10µM*,?,-11,-3%
O=C(c1ccc(C(F)(F)F)cc1)C1CCCN(Cc2cccn2-c2ncccn2)C1 (stereo not drawn),-16%,?,?,?,?,1%
COc1ccc(Nc2nccc3c2cc(-c2cccc(C(F)(F)F)c2)n3C)c(OC)c1,.,.,.,.,15,.
CC1CCN(C(=O)CN2C(=O)c3ccccc3S2(=O)=O)CC1,-1%,49%,7.9µM*,?,-16,5%
COc1ccc(/C=C/C(=O)Nc2cccc(S(=O)(=O)NC3=NCCCCC3)c2)cc1,?,8%,.,.,-5,0%
COc1cc([C@H](O)CO)ccc1O,.,.,.,15%,.,.
CCOc1ccc2[nH]c3c(NCCO)ncnc3c2c1,13%,13%,.,.,48,-1%
COc1ccc(CNC(=O)c2cnn3c(C(F)F)cc(C)nc23)cc1OC,10µM*,?,.,.,30,-5%
CCOc1cc(-c2c(C#N)c(N)nc3c2CCc2ccccc2-3)ccc1O,?,?,?,?,-19,-2%
COc1ccc(CN(CCNC(=O)CCCCC(=O)NCCN(Cc2ccc(OC)cc2)C(C)C)C(C)C)cc1,11µM*,-13%,.,.,?,.
O=C(/C=C/Nc1ccc(F)cc1F)c1ccco1,?,-83%,?,?,119,-1%
CC(C)(C)c1cc(CP(=O)(c2ccccc2)c2ccccc2)cc(C(C)(C)C)c1O,16µM*,?,.,.,-14,-12%
COc1ccc(Br)cc1CN(C)C(=O)c1ccc2c(c1)NC(=O)C(C)S2 (stereo not drawn),14%,25%,3%,27%[46.1 µM],34,-2%
SMILES,HCV inhibitor,FMDV inh,LASV entry inh,MARV entry inh,HCMV inh,SARS PLP yeast
Cn1ncc2c(Nc3ccccc3Cl)nc(Nc3ccccc3Cl)nc21,6.3µM*,-16%,-22%[46.1 µM],?,-17,-2%
Cc1cnc2ccc(F)cc2c1,.,-24%,.,.,9,.
Cn1nc(-c2ccc(C(=O)Nc3cccc(C(F)(F)F)c3)cc2)c2ccccc2c1=O,.,22µM*,4%[46.1 µM],?,-13,.
CC(C)Cc1nc2cc(NS(=O)(=O)N(C)C)cc(C(=O)N3CC4(C)CC3CC(C)(C)C4)c2n1C (stereo not drawn),.,23%,.,.,.,.
N#CC(=C(/N)Sc1ccccc1N)/C(C#N)=C(\N)Sc1ccccc1N,.,-1%,.,?,.,.
O=C(N/N=C/c1c(O)n(CCc2ccc(F)cc2)c(=O)[nH]c1=O)c1ccncc1,5%,2%,2%,?,1,19%
O=C(CSc1nccc(=O)[nH]1)N1N=C2/C(=C/c3ccco3)CCCC2C1c1ccco1 (stereo not drawn),-1%,-12%,-6%,-2%[46.1 µM],-11,3%
CC(CN1CCN(CC(C)C(=O)c2ccccc2)CC1)C(=O)c1ccccc1 (stereo not drawn),-11%,-6%,?,1%,-3,.
COc1ccc(CNC(=O)N2CCN(c3cccc(Cl)c3)CC2)cc1OC,?,?,.,-25%[46.1 µM],-1,-3%
Cc1ccccc1/C(N)=N/O,3%,0%,17%,-2%,3,0%
COc1ccc(NC(=O)C2Cc3c(-c4cccc(C(C)=O)c4)ccnc3O2)cc1OC (stereo not drawn),.,8.9µM*,.,.,-92*,.
COc1cccc(Nc2nc(C)nc3c2oc2ccccc23)c1,11µM*,-25%,25%[46.1 µM],?,32,-4%
Cc1ccc(C(=O)Nc2ccc(N3CCN(C(=O)c4ccco4)CC3)cc2)cc1,-3%,-13%,6%,1%[46.1 µM],43,-1%
CCc1nnc(NC(=O)c2ccncc2)s1,-8%,26%,27%,13%,10,-2%
CN1CCN(S(=O)(=O)c2ccc3ccccc3c2)CC1,14%,-6%,.,.,9,-5%
COC(=O)c1c(NC(C)=O)sc(C)c1C,?,-8%,-1%[46.1 µM],-9%[46.1 µM],-31,0%
CCC(C(=O)Nc1ccc(N2CCOCC2)c(S(=O)(=O)Nc2ccccc2OC)c1)c1ccccc1 (stereo not drawn),?,57%,?,?,-81*,1%
CCCOCc1cc(CN2CCN(c3cccc(Cl)c3)CC2)c(O)c2ncccc12,.,-23%,?,?,-97*,.
COc1ccc(N(Cc2ccccc2)C(=O)CSc2nnc(Cn3nnc4ccccc43)o2)cc1,14µM*,?,?,?,-23,-10%
COc1ccccc1OCC(=O)c1[nH]c(C)c(C(C)=O)c1C,?,20µM*,?,?,-31,-4%
O=C(CC1(O)C(=O)N(C/C=C/c2ccccc2)c2ccccc21)c1ccccn1 (stereo not drawn),-10%,-16%,?,-15%,-71*,-3%
CCOc1cc(/C=C2\CN(CC)C/C(=C\c3ccc(O)c(OCC)c3)C2=O)ccc1O,4.5µM*,10µM*,5µM*,4.5µM*,-101*,-3%
